Reference: PubChem BioAssay AID977607 (Broad Institute, 2014)
Hit rate of the full screen: of about 1,500 compounds, about 460 (31%) were called active. Another 1% or so got no clear call; they are omitted.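 Rule for the calls: active = curve reaches 40% activation over neutral controls at an AC40 no higher than the top valid tested concentration; inconclusive = no clear call, values can overlap the other calls; inactive = signal moving opposite to the expected increase, and the rest.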 The list is a sample of the results. Potency and affinity values are given separately.

test: activators of glucose-dependent insulin secretion, dose response, cell-based, INS-1E, Gaussia luciferase, luminescence, cherry-pick, set 2 (AID 977607); details: INS-1E GLuc insulin secretion reporter, 2-3 h, stronger effect = higher value; at 35 µM, 100% = signal doubled over neutral wells unless noted;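 note: 0% = median of the plate neutral control wells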

Max activation, inactive:
C1CCN(CCCNC2C3CC4CC(C3)CC2C4)C1 (stereo not given) -11.8% [at 0.0016 µM, 100% = signal doubled over neutral wells], CCc1nc2c(nnn2Cc2ccc(F)cc2)c(=O)[nH]1 -16% [at 0.42 µM, 100% = signal doubled over neutral wells], COc1ccc(CC(=O)N2CCc3cc(OC)c(OC)cc3C2)cc1 20%, COc1ccc(-c2cc(-c3ccco3)[nH]c(=O)c2C#N)cc1OC -12.7% [at 3.8 µM, 100% = signal doubled over neutral wells], O=C(Nc1nnc(CCS(=O)(=O)c2ccc3ccccc3c2)s1)c1cccs1 -24% [at 0.015 µM, 100% = signal doubled over neutral wells], O=C(Nc1ccc(NC(=O)c2cccs2)cc1)c1ccc(Br)o1 -18.3% [at 0.135 µM, 100% = signal doubled over neutral wells], CC1(C)N=C(c2ccccc2)C(c2ccccc2)=N1 33.2%, CCOC(=O)Cn1nc(-c2ccccc2)c(-c2ccccc2)nc1=O -19.8% [at 0.005 µM, 100% = signal doubled over neutral wells], CCOC(=O)c1cc(-c2ccncc2)nc2c1c(C)nn2-c1ccccn1 -16.4% [at 0.005 µM, 100% = signal doubled over neutral wells], CCOc1ncccc1C(=O)OCC(=O)NCCc1ccc(S(N)(=O)=O)cc1 -12.8% [at 0.046 µM, 100% = signal doubled over neutral wells], Cc1ccc(-n2cc(CNCCCn3ccnc3C)c(-c3ccc(F)cc3)n2)cc1 -12.6% [at 1.2 µM, 100% = signal doubled over neutral wells], COc1ccc(S(=O)(=O)N(C)c2ccc(C(=O)N3CCCC3)cc2)cc1OC -12.8% [at 3.8 µM, 100% = signal doubled over neutral wells], O=C(O)c1ccc(S(=O)(=O)N2CCC3(CC2)CC(=O)c2ccccc2O3)cc1 -16.3% [at 1.2 µM, 100% = signal doubled over neutral wells], CCCN1C[C@@H](C)[C@@H](OC)CN(C)C(=O)c2ccc(NC(=O)c3cccc(F)c3)cc2OC[C@H]1C -15.7% [at 0.005 µM, 100% = signal doubled over neutral wells], O=C(Nc1cccc(Cl)c1)c1cnn2cccnc12 29.7%, CCc1nc2ccc(C(=O)NCCCN3CCCC3=O)cn2c1N(CCC(C)C)CCN(C)C -19.8% [at 0.42 µM, 100% = signal doubled over neutral wells], CC(=O)c1cccc(-c2csc3ncnc(Sc4nnnn4C)c23)c1 -11.8% [at 0.005 µM, 100% = signal doubled over neutral wells], CCN(CC)C(=O)C1(P(=O)(c2ccccc2)c2ccccc2)CCC1 -17.4% [at 0.42 µM, 100% = signal doubled over neutral wells], O=C(c1ccco1)N(Cc1ccc(Cl)cc1)C1CCS(=O)(=O)C1 (stereo not given) 17.8%, O=c1c(Cc2ccc(Cl)cc2Cl)c(O)ccn1CC(F)(F)F 17.3%, CCn1nnnc1NCc1ccc(OCc2c(F)cccc2Cl)c(OC)c1 -22.7% [at 1.2 µM, 100% = signal doubled over neutral wells], COc1ccc(CNC(=O)C2Cc3c(-c4ccccc4)ccnc3O2)cc1OC (stereo not given) -21.6% [at 11 µM, 100% = signal doubled over neutral wells], C/C(Cl)=C\Cn1c(N2CCCC2)nc2c1c(=O)n(C)c(=O)n2C -30.4% [at 1.2 µM, 100% = signal doubled over neutral wells], CCNc1nc(NCC)nc(N(C#N)C(C)C)n1 28.6% [at 11 µM, 100% = signal doubled over neutral wells], Cc1nc2ccccc2c2nc(NC(=O)C(F)(F)F)nn12 -15.5% [at 11 µM, 100% = signal doubled over neutral wells], CC(C)Oc1ccc(Br)cc1C(=O)N/N=C/c1c[nH]c2ccccc12 -45.1%, CN(C)c1ccc(/C=N/NC(=O)c2ccccc2Cl)cc1 -9.59% [at 0.046 µM, 100% = signal doubled over neutral wells], NC(=O)c1ncn([C@@H]2O[C@H](C(=O)N[C@H](Cc3ccccc3)C(=O)O)[C@@H](O)[C@H]2O)n1 -32.5%, COc1ccc(N2CCN(C(c3cccs3)C(C)NC(=O)C(=O)N3CCOCC3)CC2)cc1 (stereo not given) -16.6% [at 3.8 µM, 100% = signal doubled over neutral wells], Cc1ccc(CC2S/C(=N/c3ccccn3)NC2=O)cc1 (stereo not given) -16.1% [at 0.42 µM, 100% = signal doubled over neutral wells], Cc1ccc(NC(=O)CC2S/C(=N/N=C/c3c[nH]c4ccccc34)NC2=O)cc1 (stereo not given) 19.8% [at 3.8 µM, 100% = signal doubled over neutral wells], CCOC(=O)N1CCN(S(=O)(=O)N2CCCC(C(=O)NCc3cc(OC)ccc3OC)C2)CC1 (stereo not given) -20.8% [at 1.2 µM, 100% = signal doubled over neutral wells], CCOC(=O)c1c(NC(=O)c2ccoc2C)sc(C(=O)N(C)C)c1C 12.6%, CC(=O)Nc1sc(C)c(C)c1C(=O)OCC(=O)Nc1cc(S(C)(=O)=O)ccc1Cl -22.2%, O=c1[nH]c(CN2CCN(c3ccc(O)cc3)CC2)nc2scc(-c3ccc(Cl)cc3)c12 -25.6%
